# Screen size: about 5,500 compounds; about 2,000 (36%) were called active. Inconclusive results (about 18%) are left out. The list shows a part of the results. Unmarked numbers belong to inactive results. No stated cut-off is given here; in the data, active means normalized growth mostly below about 0.91 (no sharp cut-off); inconclusive means no clear call, values can overlap the other calls; inactive means mostly above about 0.92.
# Assay: chemical genetic growth profiling, strain panel (AID 1159580);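 further: tested at 20 µM; growth read once vehicle control cultures reached saturation at 30 °C; 1 = growth at the plate median or of vehicle wells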
# Details: S. cerevisiae deletion strains, growth OD
smiles,measurement,setting,value
C/C(=N/NC(=S)NCC(C)(C)C)c1cc(F)cc(Cl)c1O,normalized growth,"locus YAR019C, strain CDC15, stronger effect = lower value",0.963
same,normalized growth,"locus YBL105C, strain PKC1, stronger effect = lower value",0.961
same,normalized growth,"locus YBR135W, strain CKS1, stronger effect = lower value",0.956
same,normalized growth,"locus YBR136W, strain MEC1, stronger effect = lower value",0.959
same,normalized growth,"locus YBR160W, strain CDC28, stronger effect = lower value",0.97
same,normalized growth,"locus YDL017W, strain CDC7, stronger effect = lower value",0.953
same,normalized growth,"locus YDL028C, strain MPS1, stronger effect = lower value",0.959
same,normalized growth,"locus YDL101C, strain DUN1, stronger effect = lower value",0.967
same,normalized growth,"locus YDL108W, strain KIN28, stronger effect = lower value",0.972
same,normalized growth,"locus YDL132W, strain cdc53, stronger effect = lower value",0.98
same,normalized growth,"locus YDL214C, strain PRR2, stronger effect = lower value",0.942
same,normalized growth,"locus YDR052C, strain DBF4, stronger effect = lower value",0.971
same,normalized growth,"locus YDR054C, strain cdc34, stronger effect = lower value",0.976
same,normalized growth,"locus YDR226W, strain ADK1, stronger effect = lower value",0.965
same,normalized growth,"locus YDR477W, strain SNF1, stronger effect = lower value",0.928
same,normalized growth,"locus YER123W, strain YCK3, stronger effect = lower value",0.928
same,normalized growth,"locus YER133W, strain GLC7, stronger effect = lower value",0.955
same,normalized growth,"locus YFL009W, strain cdc4, stronger effect = lower value",0.966
same,normalized growth,"locus YFL029C, strain CAK1, stronger effect = lower value",0.953
same,normalized growth,"locus YFR003C, strain YPI1, stronger effect = lower value",0.963
same,normalized growth,"locus YFR019W, strain FAB1, stronger effect = lower value",0.992
same,normalized growth,"locus YFR028C, strain CDC14, stronger effect = lower value",0.961
same,normalized growth,"locus YGR040W, strain KSS1, stronger effect = lower value",0.922
same,normalized growth,"locus YGR052W, strain FMP48, stronger effect = lower value",0.938
same,normalized growth,"locus YGR092W, strain DBF2, stronger effect = lower value",0.716
same,normalized growth,"locus YHR030C, strain SLT2, stronger effect = lower value",0.681 (active)
same,normalized growth,"locus YHR079C, strain IRE1, stronger effect = lower value",0.784
same,normalized growth,"locus YHR082C, strain KSP1, stronger effect = lower value",0.964
same,normalized growth,"locus YHR205W, strain SCH9, stronger effect = lower value",0.941
same,normalized growth,"locus YIL147C, strain SLN1, stronger effect = lower value",0.963
same,normalized growth,"locus YJL095W, strain BCK1, stronger effect = lower value",0.852
same,normalized growth,"locus YJL128C, strain PBS2, stronger effect = lower value",0.952
same,normalized growth,"locus YJL157C, strain FAR1, stronger effect = lower value",0.936
same,normalized growth,"locus YJR016C, strain ILV3, stronger effect = lower value",0.961
same,normalized growth,"locus YJR066W, strain TOR1 (second series), stronger effect = lower value",0.868
same,normalized growth,"locus YJR066W, strain TOR1, stronger effect = lower value",0.894
same,normalized growth,"locus YKL048C, strain ELM1, stronger effect = lower value",0.946
same,normalized growth,"locus YKL067W, strain YNK1, stronger effect = lower value",0.962
same,normalized growth,"locus YKL101W, strain HSL1, stronger effect = lower value",0.923
same,normalized growth,"locus YKL193C, strain SDS22, stronger effect = lower value",0.966
same,normalized growth,"locus YKL203C, strain TOR2, stronger effect = lower value",0.94
same,normalized growth,"locus YLR113W, strain HOG1, stronger effect = lower value",0.735 (active)
same,normalized growth,"locus YLR133W, strain CKI1, stronger effect = lower value",0.884
same,normalized growth,"locus YLR403W, strain SFP1, stronger effect = lower value",0.837
same,normalized growth,"locus YML070W, strain DAK1, stronger effect = lower value",0.941
same,normalized growth,"locus YMR001C, strain CDC5, stronger effect = lower value",0.961
same,normalized growth,"locus YMR205C, strain PFK2 (second series), stronger effect = lower value",0.939
same,normalized growth,"locus YMR277W, strain FCP1, stronger effect = lower value",0.96
same,normalized growth,"locus YNL006W, strain LST8, stronger effect = lower value",0.972
same,normalized growth,"locus YNL020C, strain ARK1, stronger effect = lower value",0.837
same,normalized growth,"locus YNL161W, strain CBK1, stronger effect = lower value",0.956
same,normalized growth,"locus YNL183C, strain NPR1, stronger effect = lower value",0.947
same,normalized growth,"locus YNL207W, strain RIO2, stronger effect = lower value",0.962
same,normalized growth,"locus YNL222W, strain SSU72, stronger effect = lower value",0.959
same,normalized growth,"locus YNL307C, strain MCK1 (second series), stronger effect = lower value",0.883
same,normalized growth,"locus YOL078W, strain AVO1, stronger effect = lower value",0.974
same,normalized growth,"locus YOL136C, strain PFK27, stronger effect = lower value",0.948
same,normalized growth,"locus YOR061W, strain CKA2, stronger effect = lower value",0.869
same,normalized growth,"locus YOR119C, strain RIO1, stronger effect = lower value",0.984
same,normalized growth,"locus YOR231W, strain MKK1, stronger effect = lower value",0.837
same,normalized growth,"locus YOR329C, strain SCD5, stronger effect = lower value",0.964
same,normalized growth,"locus YPL031C, strain PHO85, stronger effect = lower value",0.915
same,normalized growth,"locus YPL153C, strain RAD53, stronger effect = lower value",0.913
same,normalized growth,"locus YPL204W, strain HRR25, stronger effect = lower value",0.92
same,normalized growth,"locus YPL209C, strain IPL1, stronger effect = lower value",0.959
same,normalized growth,"locus YPL256C, strain CLN2, stronger effect = lower value",0.782 (active)
same,normalized growth,"locus YPR025C, strain CCL1, stronger effect = lower value",0.965
same,normalized growth,"locus YPR106W, strain ISR1, stronger effect = lower value",0.989
same,normalized growth,"locus YPR111W, strain DBF20, stronger effect = lower value",0.968
same,normalized growth,"strain NNK1, stronger effect = lower value",0.973
same,normalized growth,"strain TSCII, stronger effect = lower value",0.956

# From PubChem BioAssay AID1159580 (chemical genetic matrix, 2015)
